We go through 90 molecules from PubChem BioAssay AID602229 (The Scripps Research Institute Molecular Screening Center, 2012).

Among all 360,000 compounds or so, about 1,300 (0.36%) were called active. Only a selection was taken, and actives are over-represented in it overall. Unmarked numbers belong to inactive results.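 The calls were made as follows: active = inhibition above the mean of all tested compounds plus 3 SD (cut at about 70% in these data); inactive = the rest.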

The target of the assay is Photoreceptor-specific nuclear receptor (Homo sapiens) (UniProt Q9Y5X4). Nature of the assay: NCOR release from NR2E3 in cells – cell-based, luminescence, CHO-S, Gal4-NCOR/VP16-NR2E3, primary screen (AID 602229).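 Also: 0% = DMSO with NR2E3 transfected cells and 100% = cells lacking NR2E3 construct; higher means lower luciferase signal from less NR2E3 corepressor binding.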 The conditions noted are these: CHO-S Gal4-NCOR/VP16-NR2E3 two-hybrid, luciferase; at 3.98 µM; stronger effect = higher value.
Sequence of Photoreceptor-specific nuclear receptor (Homo sapiens) (Q9Y5X4 whole entry, looked up, the tested form may be a part): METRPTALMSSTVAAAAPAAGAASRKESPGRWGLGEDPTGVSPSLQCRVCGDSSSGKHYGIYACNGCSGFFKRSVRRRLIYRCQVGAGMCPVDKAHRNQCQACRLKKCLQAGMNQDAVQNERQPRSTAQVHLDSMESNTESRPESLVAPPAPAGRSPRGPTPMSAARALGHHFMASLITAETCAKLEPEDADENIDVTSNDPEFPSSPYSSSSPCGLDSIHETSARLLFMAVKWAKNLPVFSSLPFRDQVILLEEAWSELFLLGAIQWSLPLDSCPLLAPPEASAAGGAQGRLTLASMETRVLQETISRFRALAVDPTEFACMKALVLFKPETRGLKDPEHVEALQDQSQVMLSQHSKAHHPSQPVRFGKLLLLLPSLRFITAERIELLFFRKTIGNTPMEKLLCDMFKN
In the case of `CCOc1ccc(NC(=O)CN(C)C(=O)COc2cccc(CC)c2)cc1OCC`, the inhibition of corepressor binding was 2.58%. With `CCCc1nc2sc3c(c2c(=O)n1NC(=O)CCCl)CCCC3`, the inhibition of corepressor binding is 2.18%. As for `O=C(CN1C(=O)CCS(=O)(=O)c2ccccc21)NCc1ccc(F)cc1`, the inhibition of corepressor binding was -8.57%. The figure for `CCN1/C(=C\c2ccc3ccccc3[n+]2CC)Sc2cc(C)ccc21` is 89.4% (active); for `CCCCC[C@@H]1C=C(C(=O)OCC)[C@H](c2ccccc2)N1S(=O)(=O)c1ccc(C)cc1` it is 16.2%. As for `COc1ccccc1CCCNC(=O)C1CCC(=O)N(CCN2CCOCC2)C1` (stereo not given), the inhibition of corepressor binding is -8.73%.

Regarding `O=C(CCc1ccc(S(=O)(=O)NC2CCCCC2)cc1)NCc1ccccc1`, the inhibition of corepressor binding is 9.81%. The figure for `C=C(Br)CN1CCN(CC(=C)Br)CC1` is -7.79%; for `Cc1ccc(S(=O)(=O)N2CCC3(CC2)OCCO3)c(C)c1` it is -34.4%; for `CCCCC(NS(=O)(=O)c1ccc(C)cc1)C(=O)Oc1ccc2c3c(c(=O)oc2c1)CCC3` (stereo not given) it is -22.6%. The figure for `COc1cccc(CNS(=O)(=O)c2ccc3c(c2)CC(C)N3C(=O)C2CCC2)c1` (stereo not given) is 87.5% (active); for `Cc1ccc(CN(N=Nc2nonc2N)c2nonc2N)c(C)c1` it is -19.7%.

On to `O=C(Nc1ccccn1)C1CCN(S(=O)(=O)c2ccc3c(c2)OCCO3)CC1`, for which the inhibition of corepressor binding is -51.8%. Under `COc1ccccc1CNC(=O)CNC(=O)c1cn(-c2ccccc2OC)c(=O)c2ccccc12` stands 6.65%. For `O=C(c1ccco1)N1CCN(CC(=O)N(C2CCCCC2)C2CCS(=O)(=O)C2)CC1` (stereo not given), the inhibition of corepressor binding was -15.5%. The figure for `Cc1ccc(Cn2cc(CN3CC(N4CCN(C)CC4)CS3(=O)=O)nn2)cc1` (stereo not given) is 9.78%; for `Cc1nc2ccccc2c(C(=O)O)c1-c1ccccn1` it is -21.4%.

As to `CC1(C)O[C@@H]2CC3C4C[C@H](F)C5=CC(=O)C=CC5(C)C4C(O)CC3(C)[C@]2(C(=O)CO)O1` (stereo not given in full), the inhibition of corepressor binding was 7.42%.

Regarding `CCOc1ccc(S(=O)(=O)N2CCCCCC2)c2ccccc12`, the inhibition of corepressor binding was 75.7% (active). For the molecule `C=CCNC(=O)c1ccccc1SCc1c(C)noc1C`, the inhibition of corepressor binding was -20.3%. The figure for `COc1ccc(S(=O)(=O)NCCCCOc2ccc(Cl)cc2)cc1` is 96.7% (active); for `CCCn1nnnc1NCc1ccc(CC)cc1` it is 8.66%. The figure for `CC1CC1C(=O)OCC(=O)c1c(N)n(C)c(=O)n(C)c1=O` (stereo not given) is 4.9%; for `NC(=O)COC(=O)c1ccc2c(c1)C(=O)N(Cc1ccco1)C2=O` it is -5.79%. The figure for `CC(C)c1ccc(NC(=O)[C@@H](NC(=O)N2CC(=O)Nc3ccccc32)C(C)C)cc1` is -32.4%; for `CCNC(=O)CCc1nc(-c2ccc(C(C)(C)C)cc2)no1` it is 75.3% (active). For `CCn1c(/C=C/c2ccc([N+](=O)[O-])o2)nc2ccccc2c1=O`, the inhibition of corepressor binding was 9.98%.

For the molecule `CCc1cccc(NC(=O)COC(=O)C2CCN(c3ccc(C(F)(F)F)cn3)CC2)c1`, the inhibition of corepressor binding is -19.1%. Under `O=C(C1CCN(S(=O)(=O)c2ccc(Br)s2)CC1)N1CCN(c2ccccc2)CC1` stands -1.63%. On to `COc1ccc(OCCNS(=O)(=O)Cc2ccccc2)cc1`, for which the inhibition of corepressor binding was -15.6%. Under `Cc1nc(-c2ccc(F)cc2)c(CC(=O)N2CCN(S(=O)(=O)c3ccc(F)cc3)CC2)s1` stands -1.49%; under `Cc1nnc(SCC(=O)Nc2ncc3c(n2)CC(C)(C)CC3=O)s1`, -5.27%; under `CC(C)OCCCNc1ncnc2c1[nH]c1ccc(F)cc12`, 75.6% (active).

`CCc1ccc(CNC(=O)CCc2nc(-c3cccs3)no2)cc1`: the inhibition of corepressor binding is -4.34%. The figure for `COc1ccccc1-c1nn(Cc2ccccc2)cc1C(=O)N1CCN(c2ncccn2)CC1` is -28.8%; for `Cc1ccsc1C(=O)OCC(=O)c1cc(C)n(CC2CCCO2)c1C` (stereo not given) it is 89.5% (active).

In the case of `Cc1ccc(NC(=O)C(C)Sc2nnc(C3CC3)n2C2CC2)cc1S(=O)(=O)N1CCOCC1` (stereo not given), the inhibition of corepressor binding was 13%. Under `O=C(NCc1ccc(F)cc1F)[C@@H]1CCCN1C(=O)[C@@H]1CCCN1C(=O)c1cccc(Cl)c1` stands 4.78%; under `Cc1ccc(S(=O)(=O)N2CCN(c3ncnc4ccccc34)CC2)cc1`, 89.9% (active).

In the case of `CN(CCc1cnn(C)c1)Cc1cn(C)nc1-c1ccccc1F`, the inhibition of corepressor binding was -12.1%. Under `O=S1(=O)CC(N2CCSCC2)CN1Cc1cn(Cc2cccc(Cl)c2)nn1` (stereo not given) stands -19.4%. In the case of `CCCCC(=O)N(c1ccc(OC)cc1)C1C=CS(=O)(=O)C1` (stereo not given), the inhibition of corepressor binding was -26%.

With `CCOC(=O)N1CCN(C(=O)C2CCN(c3ncnc4c3sc3cccc(F)c34)CC2)CC1`, the inhibition of corepressor binding was 78.5% (active).

Turning to `O=C(c1cc(COc2c(F)cccc2F)on1)N1CCSCC1`, the inhibition of corepressor binding was -9.64%. `Cc1[nH]n(-c2cccc(Cl)c2)c(=O)c1-c1ccc(Cl)cc1`: the inhibition of corepressor binding is 85% (active). The figure for `COc1ccc(S(=O)(=O)Nc2ccc3oc(C)c(C(C)=O)c3c2)cc1` is 60.2%. Regarding `N#CCCN(C(=O)Nc1ccc(Cl)c(Cl)c1)C1CCCCC1`, the inhibition of corepressor binding was -1.19%. On to `CC(/C=C/c1ccco1)=N/NC(=O)C1COc2ccccc2O1` (stereo not given), for which the inhibition of corepressor binding was -22.3%. With `Nc1nc(-c2sc3nc4c(cc3c2N)CCCC4)nc(N2CCOCC2)n1`, the inhibition of corepressor binding was -56.6%. Under `COc1ccc(CCNC(=O)COC(=O)Cc2cc(OC)c(OC)c(OC)c2)cc1` stands 0.01%. As to `C/C(=N\NC(=S)NCc1ccccc1)c1ccc(Cl)cc1`, the inhibition of corepressor binding is 73.8% (active).

Regarding `N#Cc1cccc(CSc2nnc(CCCO)n2-c2ccccc2)c1`, the inhibition of corepressor binding is 1.83%.

For `NC(=S)c1ccc(C(N)=S)o1`, the inhibition of corepressor binding is -5.1%.

Consider `COc1cccc(CNC(=O)CCN2C(=S)NC(C)(C)CC2C)c1` (stereo not given), for which the inhibition of corepressor binding was 9.24%. The figure for `CCN(CC)C(=O)CSc1nnc(CNc2ccc(F)cc2)n1Cc1ccco1` is -4.24%; for `Cc1nc([N+](=O)[O-])c(NCCCO)n1Cc1ccccc1` it is -10.6%; for `O=C1C=C(c2ccnc3cc(Cl)ccc23)C[C@@H](c2ccc3c(c2)OCO3)C1` it is 85.8% (active).

For `C/C(=N\NC(=S)NCc1ccccc1)C1CCCCC1`, the inhibition of corepressor binding is 14.7%. Consider `Cc1ccc(S(=O)(=O)N2CCCC(C(=O)N3CCN(C)CC3)C2)cc1` (stereo not given), for which the inhibition of corepressor binding is -11.8%.

Take `CC(=O)Nc1ccc(S(=O)(=O)NCC(=O)OCc2cc(=O)oc3ccc4ccccc4c23)cc1`: the inhibition of corepressor binding was -8.3%. Under `Cc1[nH]n(C(N)=S)c(=O)c1N=Nc1ccc(Cl)cc1Cl` stands -3.9%. The figure for `COc1ccc(C(=O)OCC(=O)Nc2cc(C)on2)cc1F` is 20.3%; for `N#C[C@]1(S(=O)(=O)c2ccccc2)C[C@@H]2ON=C(c3cccc(Br)c3)[C@@H]2C1` it is 77.6% (active).

Regarding `C=CCn1c(C)cc(C2=NNC(=NCC)SC2)c1C`, the inhibition of corepressor binding was 89.3% (active). Under `CC1CCCC(NC(=O)CN2CCN(Cc3ccc(Cl)cc3)C2=O)C1C` (stereo not given) stands 2.85%; under `CC1CCN(CCCn2c(SCC(=O)NC3CCCC3)nc3ccccc3c2=O)CC1`, -14.7%.

On to `CN(CC(=O)Nc1cccc(F)c1)C(=O)C1=COCCO1`, for which the inhibition of corepressor binding is -5.12%. As to `COc1ccc(C(=O)NC2CC(C)(C)Cc3c2cnn3-c2ccccc2C)o1` (stereo not given), the inhibition of corepressor binding was -34.2%.

Turning to `COc1ccccc1CNc1nc(Nc2ccccc2Cl)c2sccc2n1`, the inhibition of corepressor binding was 64.7%. As for `COc1ccc(Nc2ncnc3ccc(Br)cc23)c(OC)c1`, the inhibition of corepressor binding is 85.3% (active). The figure for `CC(C)c1ccc(S(=O)(=O)N2CCN(C(C)C(=O)NC3CCCC3)CC2)cc1` (stereo not given) is -5.61%; for `CCN1C(=O)/C(=C\N2CCOCC2)SC1=S` it is -3.91%; for `COC(=O)c1ccc(NS(=O)(=O)c2cc3c4c(c2)C(C)C(=O)N4CCC3)cc1` (stereo not given) it is -17.2%. Under `CCN(CC)C(=O)C1=C(C)N(Cc2ccc(C(C)(C)C)cc2)C(=O)C(CC(=O)NCc2cccc3ccccc23)C1` (stereo not given) stands 20.9%. In the case of `Cc1ccc(C(=O)OC2=CC(=O)CC(C)(C)C2)cc1`, the inhibition of corepressor binding is -13.1%. Regarding `CN(O)C(=S)c1ccccc1`, the inhibition of corepressor binding is 98.8% (active). For `CCc1nc(N2CCN(C(C)=O)CC2)c2c3c(sc2n1)CCCC3`, the inhibition of corepressor binding was -27.3%.

In the case of `CC[C@H]1CN2CCc3cc(OC)c(OC)cc3[C@@H]2C[C@@H]1C[C@H]1NCCc2cc(OC)c(OC)cc21`, the inhibition of corepressor binding was 104% (active). Under `O=S(=O)(Nc1ccccc1N1CCOCC1)c1ccc(Cl)s1` stands -7.37%; under `N#CC1=C(N)Oc2[nH]c(=S)[nH]c(=O)c2C12C(=O)Nc1ccccc12` (stereo not given), -7.36%.

Consider `Cc1ccc(S(=O)(=O)N2CCN(C(=O)Cc3sc(C)nc3-c3ccc(F)cc3)CC2)c(C)c1`, for which the inhibition of corepressor binding was -15.2%.

As to `CCOC(=O)C1CCCN(C(=O)c2cc(-c3cccs3)oc2C)CC1` (stereo not given), the inhibition of corepressor binding is -1.14%. As for `COc1ccc(CCNC(=O)CC2SC(=Nc3cc(C)cc(C)c3)NC2=O)cc1OC` (stereo not given), the inhibition of corepressor binding is -33.4%. The figure for `CCOCc1c(C(=O)N2CCN(Cc3ccc(Br)s3)CC2)oc2ccccc12` is -14.4%; for `CCCCCCCCn1c2c(c(=N)c3c1CCC3)CCCC2` it is 92% (active). Under `COc1cc(CCC(=O)Nc2ccncc2Cl)cc(OC)c1OC` stands -4.52%. `COc1ccc2nc(-c3ccccn3)ccc2c1`: the inhibition of corepressor binding is -147%. Under `O=C(CN1CCN(S(=O)(=O)c2ccc(Br)cc2)CC1)Nc1ccccc1C(=O)c1ccccc1` stands 3.01%; under `CC(C)(C)c1ccc(Oc2ccc(N)cc2)cc1`, 62.9%; under `O=C(NC(Nc1nc2ccc([N+](=O)[O-])cc2s1)(C(F)(F)F)C(F)(F)F)c1ccccc1`, 102% (active).
